# From PubChem BioAssay (NCI)
# This is part of a sample that, as a whole, favours compounds with a hit. Of some 83,000 tested, about 20% had one in any assay.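 Percent growth is the endpoint: 0 to 100 indicates growth inhibition (40 means 60% inhibition), 0 means no net growth, and negative values indicate cell death.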 Activity calls are given as the source filed them. Rule for the calls: active = growth percent below 10; inactive = the rest.
# Test system: MDA-MB-468 breast
# Test: NCI-60 one-dose screen, 48 h (100 = growth as untreated, 0 = no growth, -100 = all killed)
# Conditions: 10 µM unless noted
row,SMILES,growth
1,CS(=O)(=O)c1ccc(N/N=C/c2c(-c3ccc(S(C)(=O)=O)cc3)[nH]c3ccc(F)cc23)cc1,64.3% (inactive)
2,O=C(Nc1nc(-c2ccc(Cl)cc2)cs1)c1cc(O)c(O)c(O)c1,55.8% (inactive)
3,Cc1c(NC(=O)OC[C@@H]2COCCN2)cn2ncnc(Nc3ccc4c(cnn4Cc4cccc(F)c4)c3)c12,-53.7% (active)
4,O=C(CNc1ccc(Cl)cc1)Nc1ccc(-c2nc3ccccc3s2)cc1,-11.2% (active)
5,Cc1c(O)cnc2nn(-c3ccccc3)c(=N)n12,108% (inactive)
6,COc1ccccc1NC(=O)c1cc2cc(Br)ccc2cc1O,-9.27% (active)
7,C=CN(C(=O)N1CCN(c2cc3c(cc2F)c(=O)c(C(=O)O)cn3C2CC2)CC1)c1nc(-c2ccc(Cl)cc2)cs1,76.3% (inactive)
8,CCn1cc(C2NC(=O)c3ccccc3N2)c2cccc(C)c21 (stereo not given),17.9% (inactive)
9,Nc1nccc2c1ccn2-c1ccc(NC(=O)Nc2cccc(C(F)(F)F)c2)cc1,72.8% (inactive)
10,Cn1cc(Nc2nccc(-c3ccc(N4CCCC4)c(C#N)c3)n2)cn1,61.8% (inactive)
11,N#Cc1nnn(-c2ccc(S(N)(=O)=O)cc2)c1NC(=O)CCl,98.7% (inactive)
12,O=c1[nH]c2ccccc2cc1-c1nc2ccncc2[nH]1,75% (inactive)
13,Cc1cc(=O)oc2c1ccc1oc(C(=O)c3ccccc3)c(C)c12,76.1% (inactive)
14,O=C(Cc1ccc(Nc2ccnc(C(F)(F)F)c2)cc1)N/N=C/c1ccccc1O,8.1% (active)
15,O=c1[nH]c(=S)[nH]n1C(=S)n1[nH]c(=S)[nH]c1=O,92.5% (inactive)
16,Cc1ccc(/C=C(\C#N)n2nnc3cc(Cl)c(Cl)cc32)cc1,22.3% (inactive)
17,Nc1nc2ccccc2c2c(=O)c3cc(F)ccc3sc12,-27.2% (active)
18,O=C1OC(=O)C2C1CC=CC2c1ccccc1 (stereo not given),93.3% (inactive)
19,Cc1nn(-c2ccccc2)c(N)c1N=C1NC(=O)/C(=C/c2ccc(Br)cc2)S1,86.6% (inactive)
20,CCCNc1nc2ccccc2c2c(=O)c3cccc(Cl)c3sc12,36.2% (inactive)

row,SMILES,growth
1,S=c1[nH]nc2ccccn12,98.2% (inactive)
2,C=C1C(=O)O[C@H]2[C@H]1CC/C(COC(=O)NCC(=O)Nc1ccc(OC)c(C(N)=O)c1O)=C\CC[C@@]1(C)O[C@@H]21,8.85% (active)
3,COc1ccc(S(=O)(=O)Nc2cc(/C=C\c3cc(OC)c(OC)c(OC)c3)cc(OC)c2OC)cc1OC,25.5% (inactive)
4,COc1cc(/C=C/C(=O)c2ccc(Oc3ncnc4ccccc34)cc2)cc(OC)c1OC,13.8% (inactive)
5,COc1ccc(C(=O)c2cc3c(N)c(C(=O)Nc4cccc(Br)c4C)sc3nc2C)cc1,-1.96% (active)
6,O=C1/C(=C/c2cccs2)CCC/C1=C\c1cccs1,-45.5% (active)
7,O=C(Nc1ccc(N=Nc2ccccc2)cc1)c1cccc2ccccc12,41.9% (inactive)
8,Cc1ccc(C(=O)NC2c3ccccc3Oc3ccccc32)cc1,41.8% (inactive)
9,CC[C@@H](CO)Nc1ccc2ncc(C#Cc3cncc(C(=O)Nc4ccc(CN5CCN(C)CC5)c(C(F)(F)F)c4)c3)n2n1,-68.4% (active)
10,Cc1ccc(C)c2c1CCC2C(C)C (stereo not given),106% (inactive)
11,CC(=O)Nc1sc2c(c1-c1nc3ccccc3s1)CNC2,-3.09% (active)
12,CCc1ncnc2c1ccn2C(C)c1ccc(OC)c(F)c1 (stereo not given),-1.21% (active)
13,CC1CCC(C(C)(C)[N+](C)(C)C)CC1 (stereo not given),120% (inactive)
14,CN1C(=O)/C(=C/c2ccc(C(=O)Nc3ncc(Cc4ccc(F)cc4)s3)cc2)SC1=S,25.2% (inactive)
15,COc1cc(/C=C/C(=O)c2nc3cc(F)ccc3nc2C)cc(OC)c1OC,23.6% (inactive)
16,COc1ccc(-c2cc(-c3ccc(Cl)cc3)nc3nc(N)nn23)cc1,78.5% (inactive)
17,CS(=O)(=O)O[C@@H]1C(=O)N(c2cc3c4ccccc4ccc3c3ccccc23)[C@H]1c1ccc(F)cn1,30.4% (inactive)
18,Nc1c(C(=O)c2ccc(Br)cc2)oc2nc(-c3cnccn3)cc(-c3cccs3)c12,99.4% (inactive)
19,COc1cc2c(cc1-c1c(C)noc1C)ncc1nc(C3CCCCC3)n(C3CCC(OC(F)F)CC3)c12 (stereo not given),29.8% (inactive)
20,COc1cccc(/C=C2\SC(N3CCN(c4ccccn4)CC3)=NC2=O)c1,101% (inactive)
